Measured values published in PubChem BioAssay (NCI).
This is part of a sample that, as a whole, favours compounds with a hit. Of some 83,000 tested, about 20% had one in any assay.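 Assay: single dose, 48 h. Readout: percent growth (0 = no net growth; negative = cell death). Active: <10.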 The source made the active and inactive calls.

What was measured:
Assay in all cases: NCI-60 one-dose screen, 48 h (100 = growth as untreated, 0 = no growth, -100 = all killed)
Conditions in all cases: 10 µM unless noted
DU-145 prostate = tested on: DU-145 prostate
MALME-3M melanoma = tested on: MALME-3M melanoma
MDA-MB-231 breast = tested on: MDA-MB-231 breast
RXF 393 renal = tested on: RXF 393 renal
SF-268 CNS = tested on: SF-268 CNS
SF-295 CNS = tested on: SF-295 CNS
SF-539 CNS = tested on: SF-539 CNS
M14 melanoma = tested on: M14 melanoma
K-562 leukemia = tested on: K-562 leukemia
UACC-257 melanoma = tested on: UACC-257 melanoma

Measured: growth

CSc1nc2nc3c(nc2c(=O)n1C)C(=O)c1ccccc1C3=O
active: DU-145 prostate -89.7% | MALME-3M melanoma -93% | MDA-MB-231 breast -4.27% | RXF 393 renal -79.3% | SF-268 CNS -17.9% | SF-295 CNS -93.4% | SF-539 CNS -99.8% | M14 melanoma -84.6%

Cn1c(=O)c2[nH]c(=S)n(Cc3ccccc3)c2n(C)c1=O
inactive: DU-145 prostate 105% | K-562 leukemia 84.6% | MDA-MB-231 breast 101% | RXF 393 renal 120% | SF-268 CNS 95.8% | SF-295 CNS 118% | SF-539 CNS 93.8% | UACC-257 melanoma 90.4% | M14 melanoma 99.7%

O=C(COc1ccc(/C=C2\Oc3ccc4ccccc4c3C2=O)cc1)c1ccc(Cl)cc1
inactive: K-562 leukemia 89.7% | MALME-3M melanoma 110% | MDA-MB-231 breast 113% | SF-268 CNS 97.6% | SF-295 CNS 96.9% | SF-539 CNS 93.1% | UACC-257 melanoma 103% | M14 melanoma 95%

O=C(COc1cccc(/C=C2\Oc3ccc4ccccc4c3C2=O)c1)c1ccc(Cl)cc1
inactive: K-562 leukemia 122% | MALME-3M melanoma 69.4% | MDA-MB-231 breast 84.7% | SF-268 CNS 88.8% | SF-295 CNS 104% | SF-539 CNS 68.2% | UACC-257 melanoma 95.6%

C[C@]12CC[C@H](O)CC1=CC[C@@H]1[C@@H]2CC[C@]2(C)C(c3cccnc3)=CC[C@@H]12
inactive: DU-145 prostate 90.6% | MALME-3M melanoma 70.8% | MDA-MB-231 breast 85.1% | SF-268 CNS 79.5% | SF-295 CNS 42% | SF-539 CNS 31.8% | M14 melanoma 71%

CCOC(=O)c1sc(NC(=O)COc2ccc(/C=C3\CCc4cc(OC)ccc4C3=O)cc2)nc1C
inactive: K-562 leukemia 71.7% | MDA-MB-231 breast 94.1% | SF-268 CNS 80.1% | SF-295 CNS 118% | SF-539 CNS 95.1% | UACC-257 melanoma 93.7% | M14 melanoma 106%

CC(=O)Nc1ccc(C(=O)COc2ccc(/C=C3\CCc4ccccc4C3=O)cc2)cc1
inactive: K-562 leukemia 80.4% | MDA-MB-231 breast 103% | SF-268 CNS 93.6% | SF-295 CNS 104% | SF-539 CNS 115% | UACC-257 melanoma 98.9% | M14 melanoma 115%

c1ccc(N2c3nc4ccccc4cc3Sc3cc4ccccc4nc32)nc1
inactive: K-562 leukemia 85.7% | MDA-MB-231 breast 68.4% | SF-268 CNS 80.8% | SF-295 CNS 96.1% | SF-539 CNS 111% | UACC-257 melanoma 87.8% | M14 melanoma 109%

COc1ccc2c(c1)CC/C(=C\c1ccc(OCC(=O)Nc3nc4ccccc4s3)cc1)C2=O
inactive: K-562 leukemia 84.7% | MALME-3M melanoma 92.5% | MDA-MB-231 breast 82.5% | SF-268 CNS 89.6% | SF-295 CNS 95% | SF-539 CNS 73.7% | UACC-257 melanoma 96.5% | M14 melanoma 89%

O=C(Nc1nc2ccc(OC(F)(F)F)cc2s1)c1ccc(F)cc1
inactive: MALME-3M melanoma 10.9% | MDA-MB-231 breast 27.1% | RXF 393 renal 48.5% | SF-539 CNS 21.5% | UACC-257 melanoma 22.3%
active: K-562 leukemia 9.01% | SF-268 CNS 8.27% | SF-295 CNS 4%

COc1ccc(C(=O)COc2ccc(/C=C3\Oc4ccc5ccccc5c4C3=O)cc2)cc1
inactive: K-562 leukemia 83% | MALME-3M melanoma 85.5% | MDA-MB-231 breast 97% | SF-268 CNS 104% | SF-295 CNS 102% | SF-539 CNS 72.5% | UACC-257 melanoma 98.3% | M14 melanoma 99.5%

CC(=O)Nc1cc(C(c2ccccc2)c2ccccc2)cc(C(c2ccccc2)c2ccccc2)c1C
inactive: K-562 leukemia 35.3% | MALME-3M melanoma 75.2% | MDA-MB-231 breast 69.8% | SF-268 CNS 53.5% | SF-295 CNS 54.9% | SF-539 CNS 77.3% | UACC-257 melanoma 64.8% | M14 melanoma 79.2%

COc1ccc(CCN2C(=O)CCC3=C2CCCC3=O)cc1OC
inactive: K-562 leukemia 106% | MALME-3M melanoma 91.7% | MDA-MB-231 breast 89.9% | RXF 393 renal 113% | SF-268 CNS 136% | SF-295 CNS 112% | SF-539 CNS 103% | M14 melanoma 99.1%

O=C(N/N=C/c1cccc(O)c1)c1ccc(C(F)(F)F)nc1Nc1cccc(C(F)(F)F)c1
inactive: SF-268 CNS 17.6% | UACC-257 melanoma 19.6% | M14 melanoma 35.7%
active: K-562 leukemia 5.13% | MALME-3M melanoma 1.33% | MDA-MB-231 breast -26.8% | SF-295 CNS -39.3% | SF-539 CNS 7.23%

O=C(COc1ccc(/C=C2\Oc3ccc4ccccc4c3C2=O)cc1)c1ccc([N+](=O)[O-])cc1
inactive: K-562 leukemia 79.4% | MALME-3M melanoma 85.8% | MDA-MB-231 breast 94.9% | SF-268 CNS 96.9% | SF-295 CNS 105% | SF-539 CNS 65.6% | UACC-257 melanoma 94% | M14 melanoma 92.8%

COc1ccc(Cl)cc1Nc1nc(C(F)(F)F)ccc1C(=O)N/N=C/c1c(Cl)cccc1Cl
inactive: K-562 leukemia 33.8% | MALME-3M melanoma 69.3% | MDA-MB-231 breast 46.3% | SF-268 CNS 65% | SF-295 CNS 13.8% | SF-539 CNS 20.6% | UACC-257 melanoma 60.9% | M14 melanoma 71.3%

O=C(N/N=C/c1ccc(Cl)cc1Cl)c1ccccc1Nc1cccc(C(F)(F)F)c1
inactive: K-562 leukemia 35.3% | MALME-3M melanoma 92.5% | MDA-MB-231 breast 48.9% | SF-268 CNS 112% | SF-295 CNS 24.4% | UACC-257 melanoma 83.6% | M14 melanoma 95.6%
active: SF-539 CNS -93%

COc1ccc2nc(N/N=C(\C)c3ccccn3)cc(C)c2c1
inactive: UACC-257 melanoma 16.7%
active: K-562 leukemia -51.5% | MALME-3M melanoma -24% | MDA-MB-231 breast -63.1% | SF-268 CNS -2.13% | SF-295 CNS -81.2% | SF-539 CNS -90.6%

COc1ccc2c(c1)C(=Nc1cc(OC)c(OC)c(OC)c1)C(=O)N2
inactive: K-562 leukemia 102% | MALME-3M melanoma 90.8% | MDA-MB-231 breast 103% | SF-268 CNS 98% | SF-295 CNS 171% | SF-539 CNS 103% | UACC-257 melanoma 102% | M14 melanoma 101%

O=C(Nc1ccc(Cl)cc1)Nc1nc2ccc(OC(F)(F)F)cc2o1
inactive: K-562 leukemia 60.7% | MALME-3M melanoma 128% | MDA-MB-231 breast 109% | RXF 393 renal 78.9% | SF-268 CNS 123% | SF-295 CNS 70.1% | SF-539 CNS 104% | UACC-257 melanoma 114%

Cc1ccc(-c2cc(-c3ccccc3)n(-c3ccccc3)n2)cc1
inactive: K-562 leukemia 81.2% | MALME-3M melanoma 87.6% | MDA-MB-231 breast 112% | SF-268 CNS 98.3% | SF-295 CNS 156% | SF-539 CNS 115% | UACC-257 melanoma 98.1% | M14 melanoma 110%

COc1ccc(CNC(=O)c2c(C)n([O-])c3ccc(OC)cc3[n+]2=O)cc1
inactive: K-562 leukemia 90.8% | MALME-3M melanoma 98.6% | MDA-MB-231 breast 111% | SF-268 CNS 103% | SF-295 CNS 239% | SF-539 CNS 118% | UACC-257 melanoma 109% | M14 melanoma 107%

c1ccc2nc(N/N=C3\CCCCC3C3CCCCC3)ccc2c1 (configuration not stated)
inactive: K-562 leukemia 12.3% | MALME-3M melanoma 46.6% | MDA-MB-231 breast 60.8% | SF-268 CNS 66.8% | SF-295 CNS 25.9% | SF-539 CNS 58.8% | UACC-257 melanoma 72.1% | M14 melanoma 72.1%

O=C(NCCCl)NCCN1c2nc3ccccc3cc2Sc2cc3ccccc3nc21
inactive: K-562 leukemia 21.5% | MALME-3M melanoma 60.4% | MDA-MB-231 breast 39.5% | SF-268 CNS 44.2% | SF-295 CNS 409% | SF-539 CNS 38.3% | UACC-257 melanoma 65.8% | M14 melanoma 69.2%

COc1ccc(CNC(=O)c2c(C)n([O-])c3cc(F)c(F)cc3[n+]2=O)cc1
inactive: K-562 leukemia 46.5% | MALME-3M melanoma 111% | MDA-MB-231 breast 76.3% | SF-268 CNS 88.7% | SF-295 CNS 57.1% | SF-539 CNS 96.9% | UACC-257 melanoma 98% | M14 melanoma 90.5%

COc1ccc(C(=O)COc2cccc(/C=C3\CSc4ccc(Cl)cc4C3=O)c2)cc1
inactive: K-562 leukemia 22.1% | MDA-MB-231 breast 76.2% | SF-268 CNS 91% | SF-295 CNS 95.9% | SF-539 CNS 104% | UACC-257 melanoma 89.3% | M14 melanoma 102%

CC(=O)c1ccccc1NC(=O)C(C)(c1ccccc1)c1ccccc1
inactive: K-562 leukemia 72.5% | MALME-3M melanoma 83% | MDA-MB-231 breast 88.8% | SF-268 CNS 92.6% | SF-295 CNS 86.1% | SF-539 CNS 105% | UACC-257 melanoma 85.9% | M14 melanoma 99.9%

COc1cccc(C2=NN(C(C)=O)C(c3cc(OC)c(OC)c(OC)c3)C2)c1 (configuration not stated)
inactive: MALME-3M melanoma 65.9% | MDA-MB-231 breast 41.3% | SF-268 CNS 38.6% | SF-295 CNS 193% | UACC-257 melanoma 48.3% | M14 melanoma 16.8%
active: K-562 leukemia 9.66% | SF-539 CNS 7.59%

Cc1ccc(S(=O)(=O)NCCN2c3nc4ccccc4cc3Sc3cc4ccccc4nc32)cc1
inactive: K-562 leukemia 87.9% | MALME-3M melanoma 128% | MDA-MB-231 breast 36.8% | SF-268 CNS 52.4% | SF-295 CNS 93.8% | SF-539 CNS 11.7% | UACC-257 melanoma 54.7% | M14 melanoma 77.4%

COc1ccc(C(=O)COc2cccc(/C=C3\COc4ccc5ccccc5c4C3=O)c2)cc1
inactive: K-562 leukemia 47.8% | MALME-3M melanoma 72% | MDA-MB-231 breast 53.7% | SF-268 CNS 83.8% | SF-295 CNS 107% | SF-539 CNS 16% | UACC-257 melanoma 79.4% | M14 melanoma 91.2%

COc1ccc(CNC(=O)c2c(C)n([O-])c3ccccc3[n+]2=O)cc1
inactive: K-562 leukemia 94.9% | MALME-3M melanoma 153% | MDA-MB-231 breast 103% | SF-268 CNS 99.7% | SF-295 CNS 111% | SF-539 CNS 112% | UACC-257 melanoma 90.4%

O=C(COc1cccc(/C=C2\Cc3ccccc3C2=O)c1)c1ccc(Cl)cc1
inactive: K-562 leukemia 100% | MALME-3M melanoma 90% | MDA-MB-231 breast 84.1% | SF-268 CNS 117% | SF-295 CNS 124% | SF-539 CNS 95.6% | UACC-257 melanoma 96.4% | M14 melanoma 105%

O=C(COc1cccc(/C=C2\Oc3ccc4ccccc4c3C2=O)c1)c1ccc([N+](=O)[O-])cc1
inactive: K-562 leukemia 67.3% | MALME-3M melanoma 67.2% | MDA-MB-231 breast 83.3% | SF-268 CNS 85.6% | SF-295 CNS 117% | SF-539 CNS 46.5% | UACC-257 melanoma 102% | M14 melanoma 79.4%
